The values that follow come from PubChem BioAssay (NCATS).

Results filed as inconclusive are left out. A number with no mark means an inactive call. Activity calls are given as the source filed them. Calls follow the shape of the dose curve; as a rule, active = well fitted cell-killing curve with a large enough effect; inconclusive = small, poorly fitted or top-dose-only effect; inactive = no such curve, though single readings can be large or run the other way.

The test in a line: qHTS of pediatric cancer cell lines to identify multiple opportunities for drug repurposing: Primary screen for NB-EBc1 cells (AID 1347095). As to conditions: NB-EBc1 neuroblastoma viability, CellTiter-Glo luminescence, 48 h; series mostly up to 46 µM. The text has this:
Drug repurposing or repositioning has been offered as a strategy for drug development in oncology programs. This approach has special potential for childhood cancers and other rare or orphan diseases, where the expected return on new drug development has been a disincentive to pharmaceuticals. […] In this project we exploit the poly-pharmacology of drugs to discover new indications via phenotypic screening of a panel of 19 well-characterized cell lines derived from solid tumors seen in children and adolescents. The goal is to identify approved drugs with previously unrecognized anticancer properties that has the potential to reveal new mechanisms and biological processes involved in carcinogenesis or drug resistance. We employed a titration-based paradigm (quantitative high-throughput screening or qHTS), where all compounds were tested at multiple concentrations for their effect on cell viability. Concentration-response curves (CRCs) were derived directly from the primary screen, and both potency and efficacy values were used to identify compounds with robust bioactivity profiles. We screened the NIH Chemical Genomics Center (NCGC) Pharmaceutical Collection (NPC) and Mechanism Interrogation Plate (MIPE) small molecule collections of approved and investigational compounds against these cell lines; and measured metabolically active cells after 48 hours of compound treatment as a proxy for cell viability. […] Assay Submitter: Nathalia J. Martinez, National Center for Advancing Translational Sciences, National Institutes of Health, Rockville, MD, USA; email: natalia.martinez@nih.gov Shen, M et al. Quantitative high-throughput phenotypic screening of pediatric cancer cell lines identifies multiple opportunities for drug repurposing. Oncotarget 2017 Dec 19;9(4):4758-4772. PMID 29435139.
The cells were obtained from University of North Carolina (UNC), Pediatric Preclinical Testing Program (PPT), and Coriell Institute (CI). qHTS cell viability assay: Cells were assayed in growth media at a density of 500-1,000 cells/well. Five microliters of cells were dispensed into 1,536-well, white, solid-bottom, TC-treated plates (Greiner Bio One) using a multidrop dispenser and incubated at 37 degrees C, 5% CO2, under a humidified atmosphere for 5 hours. Twenty-three nanoliters of compounds and controls (neutral control DMSO or positive control bortezomib at final concentration of 2.3 µM) were subsequently transferred by Kalypsys pintool. For primary screens, the MIPE collection was tested at 11-point dilutions (final concentrations range from 0.78 nM to 46 µM) and the NPC collection at 8-point dilutions (final concentrations range from 0.59 nM to 46 µM). Compounds tested in follow-up screens were assayed at 11-point dilutions. Cells were incubated for 48 hours, followed by addition of 3 µL of CellTiter-Glo (Promega). After a 15 min incubation at room temperature, samples were analyzed for luminescence intensity using a ViewLux High-throughput CCD imager equipped with clear filters.
On to `COCC(=O)Nc1c(I)c(C(=O)NCC(O)CO)c(I)c(C(=O)N(C)CC(O)CO)c1I` (stereo not given), for which the result was inactive. The same measure, in the same setting: next, `COC(=O)c1ccccc1C(=O)c1ccc(OCCN2CCCCC2)cc1`: “inactive”; `O=C(O)[C@@H]1[C@H]2C[C@H]3c4[nH]c5ccccc5c4CCN3C[C@@H]2CC[C@@H]1O`: “inactive”; `CC[N+](CC)(CC(=O)Nc1c(C)cccc1C)Cc1ccccc1`: “inactive”. Same read-out and setting: next, `O=C(CCBr)N1CCN(C(=O)CCBr)CC1`: “inactive”; `CN1C[C@@H]2C[C@H]1CN2c1cc2c(cc1F)c(=O)c(C(=O)O)cn2C1CC1`: “inactive”.

Take `NC(=O)NS(=O)(=O)c1ccc(N)cc1`: the result was inactive. For the molecule `CC(C)NC[C@@H](O)COc1ccc(CC(N)=O)cc1`, the molecule was called inactive. As for `COc1nccnc1NS(=O)(=O)c1ccc(N)cc1`, the call was inactive. On the same count and under the same terms, next, `CN1C(C)(C)CCCC1(C)C`: “inactive”; `NS(=O)(=O)c1cc(C2(O)NC(=O)c3ccccc32)ccc1Cl` (stereo not given): “inactive”. The same measure, in the same setting: next, `O=C(O)Cn1c(C(=O)Nc2nc(-c3ccccc3Cl)cs2)cc2ccccc21`: “inactive”. The same measure, in the same setting: next, `CC(O)CCCCn1c(=O)c2c(ncn2C)n(C)c1=O` (stereo not given): “inactive”; `NC(=O)NC1NC(=O)NC1=O` (stereo not given): “inactive”. As for `CN1C(=O)CC(c2ccccc2)C1=O` (stereo not given), the molecule was classed as inactive. The same measure, in the same setting: next, `CC(N)CCCC(C)(C)O` (stereo not given): “inactive”; `CC[C@]12CCCN3CCc4c(n(c5ccccc45)[C@@](O)(C(=O)OC)C1)[C@@H]32`: “inactive”; `CC(CN(C)C)C(C)(O)Cc1ccc(Cl)cc1` (stereo not given): “inactive”. On the same count and under the same terms, next, `O=c1[nH]c2cc(C(F)(F)F)c(N3CCOCC3)cc2n(CP(=O)(O)O)c1=O`: “inactive”; `O=C(O)CCC(=O)O`: “inactive”.

In the case of `O=C(O)CCCCC1CCSS1` (stereo not given), the result was inactive. On the same count and under the same terms, next, `CC(=O)N(CC(O)CO)c1c(I)c(C(=O)NCC(O)CO)c(I)c(C(=O)NCC(O)CO)c1I` (stereo not given): “inactive”; `Cc1cc(OI)c(C(C)C)cc1-c1cc(C(C)C)c(OI)cc1C`: “inactive”.

As for `N[C@@H](Cc1ccc(O)cc1)C(=O)O`, the activity change, negative = cytotoxic was 15% [at 9.22 µM]. Turning to `O=C(O)c1cc(=O)c2ccccc2o1`, the molecule was classed as inactive. With `CC(=O)Nc1ccc(OCCOCCOc2ccc(NC(C)=O)cc2)cc1`, the call was inactive. Same read-out and setting: next, `COc1ccc(-c2cc(=O)c3c(O)cc(O[C@@H]4O[C@H](CO[C@@H]5O[C@@H](C)[C@H](O)[C@@H](O)[C@H]5O)[C@@H](O)[C@H](O)[C@H]4O)cc3o2)cc1O`: “inactive”.

On to `NS(=O)(=O)c1cc2c(cc1C(F)(F)F)NCNS2(=O)=O`, for which the molecule was classed as inactive. The same measure, in the same setting: next, `CC(C)(C)C(=O)OCOC(=O)[C@@H]1N2C(=O)[C@@H](NC(=O)[C@H](N)c3ccccc3)[C@H]2SC1(C)C`: “inactive”; `O=C(O)c1ccc(OCCCOc2ccc(C(=O)O)cc2)cc1`: “inactive”; `C[n+]1ccccc1/C=N/O`: “inactive”. Still for that read-out and setting: next, `CCS(=O)(=O)CCn1c([N+](=O)[O-])cnc1C`: “inactive”; `Cc1ccsc1/C=C/C1=NCCCN1C`: “inactive”; `Cc1ccc2c(c1)c1c3n2CCNC3CCC1` (stereo not given): “inactive”. Still for that read-out and setting: next, `C=CCOc1ccccc1OCC(O)CNC(C)C` (stereo not given): “inactive”; `Cc1cc(O)cc(C)c1Cl`: “inactive”. As to `CC(C)=CCC[C@@](C)(O)[C@H]1CC=C(C)CC1`, the result was inactive. On the same count and under the same terms, next, `O=C(O)c1ccc[n+]([O-])c1`: “inactive”. Regarding `CC(=O)NS(=O)(=O)c1ccc(N)cc1`, the outcome was inactive. As to `C[C@@H]1O[C@@H](OC[C@H]2O[C@@H](Oc3c(-c4ccc(O)c(O)c4)oc4cc(O)cc(O)c4c3=O)[C@H](O)[C@@H](O)[C@@H]2O)[C@H](O)[C@H](O)[C@H]1O`, the result was inactive.
